From PubChem BioAssay
GLP-1R inv ag = inverse agonists of human GLP-1 receptor; HEK293 GLP-1R CRE-luciferase, luminescence, 24 h; GLP-1R form is constitutively active; Potency, µM (highest dose often 38.3 µM), inactives show at the highest dose activity change, negative = inhibition, actives largely listed as inhibitors; actives 1.6% (n = 410,000); further: on the % scale 0 is the no-effect control and ±100 the full control effect; nearly all actives have a fitted effect of over 55% in size
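Readout was luciferase luminescence, measured 12 min after detection reagent at room temperature. Beforehand, GLP-1R reporter HEK293 cells had sat 12 h, then received compounds for 24 hr at 37 deg C.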
PTHR1 ag = agonists of human PTHR1 parathyroid hormone receptor | Q03431 | HEK293 GP2 PTHR1 cells, GloSensor cAMP luminescence, 1 h | Potency, µM (top dose mostly 115 µM), for the others: at the top dose activation, most hits filed as activators | actives 0.075% (n = 410,000) | AID 743266; further: nearly all actives have a fitted effect of over 55% in size
Target sequence (Q03431 whole entry, looked up): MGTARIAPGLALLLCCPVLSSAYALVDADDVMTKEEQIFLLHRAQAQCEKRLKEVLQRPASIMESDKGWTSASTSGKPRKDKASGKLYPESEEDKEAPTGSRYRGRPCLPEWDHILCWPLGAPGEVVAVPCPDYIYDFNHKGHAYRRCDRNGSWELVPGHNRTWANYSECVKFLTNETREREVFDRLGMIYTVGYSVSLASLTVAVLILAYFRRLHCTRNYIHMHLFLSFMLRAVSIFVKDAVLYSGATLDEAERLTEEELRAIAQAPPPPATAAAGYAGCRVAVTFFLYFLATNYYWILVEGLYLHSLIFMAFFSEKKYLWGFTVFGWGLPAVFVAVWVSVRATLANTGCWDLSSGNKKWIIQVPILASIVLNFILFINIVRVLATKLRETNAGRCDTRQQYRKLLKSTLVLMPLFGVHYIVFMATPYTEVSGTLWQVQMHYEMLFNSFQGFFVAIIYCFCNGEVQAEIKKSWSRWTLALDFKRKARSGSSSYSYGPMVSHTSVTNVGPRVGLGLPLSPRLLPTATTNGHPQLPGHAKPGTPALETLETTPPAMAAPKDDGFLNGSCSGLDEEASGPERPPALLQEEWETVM
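HEK-293-derived GP2 cells expressing PTHR1 and a GloSensor cAMP reporter, 3,000/well, plated overnight, given luciferin plus IBMX (each 0.5 mM as added) for 1 h at 37 °C, then compound for 1 h at 37 °C. Luminescence was read after 15 min at room temperature.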
GLP1R cytotox = cytotoxic in the GLP-1 receptor inverse agonist counter-screen | Potency, µM (highest dose often 38.3 µM), for inactives: at the top dose activity change, negative = inhibition, actives largely listed as inhibitors | HEK293 cAMP-luciferase reporter cells, luminescence, 24 h | AID 624418 | actives 0.13% (n = 410,000);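 further: loss of luciferase light is scored as toxicity; on the % scale 0 is the no-effect control and ±100 the full control effect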
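Seeding density was 200 cells/uL; after overnight-length (12 h) culture, 23 nL compounds went on for 24 h at 37 °C. Readout used a luciferase detection reagent, luminescence taken after 12 min at room temperature.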
GLP-1R agonist = agonists of human GLP-1 receptor | HEK293 GLP-1R CRE-luciferase, luminescence, 4-6 h; cells express a hypersensitive GLP-1R form | Potency, µM (titrated, usually from 45.6 µM), inactives show at the highest dose activation, usual class: activators | actives 0.007% (n = 380,000) | AID 624172; further: % of control where 0% means no effect
An asterisk follows results filed as active; i = inactive; ? = inconclusive; / = no result given; [ ] = dose if it differs, or a comment. Sampled rows, rich in hits. Any-hit rate of the full collection: about 1.7%. The call rests on the fitted dose curve; in most records, active means well fitted curve in the direction sought with a large enough effect; inconclusive means small, poorly fitted or top-dose-only effect, or another doubt; inactive means no such curve, though single readings can be large; an effect the other way counts as inactive or inconclusive. Potency means the concentration at half of the fitted maximal effect.

SMILES	GLP-1R inv ag	PTHR1 ag	GLP1R cytotox	GLP-1R agonist
CC(C)C[C@@H](NC(=O)[C@H](Cc1ccccc1)NC(=O)c1cnccn1)B(O)O	/	/	/	-4%
O=C(Nc1ccccc1C(F)(F)F)c1ccc(F)c(S(=O)(=O)N2CCc3ccccc3C2)c1	?	i	1%	/
CN(C)c1ccc(N=Nc2nccs2)cc1	?	-38%	11µM*	-2%
Cc1cc(OCc2cc(C(=O)N(C)Cc3ccccn3)no2)cc(C)c1Cl	2µM*	-34%	2%	0%
CCOc1ccc(-c2nc(CSCC(=O)NC3CCN(Cc4ccccc4)CC3)c(C)o2)cc1	8.9µM*	-31%	6%	8%
O=C1NC[C@H](c2ccccc2)OC(=O)[C@@H](Cc2ccc(F)cc2)C/C=C\C[C@H]1CC(=O)N(CCO)Cc1ccccc1	-4%	-41%	3%	-11%
Cc1cccc(-n2cc(-c3ccccc3)c3c(NC4CCCC4)ncnc32)c1	?	i	2%	/
COc1ccc2[nH]c(=O)c(CN(C(=O)c3cccc(Cl)c3)c3ccccc3OC)cc2c1	-4%	-30%	0%	/
CCc1nn2c(=O)cc(COC(=O)c3ccc(NC(=O)c4cccs4)cc3)nc2s1	9%	i	3%	/
COc1ccc(NC(=O)/C(Cl)=C(/Cl)S(=O)Cc2ccccc2)cn1 (centres undefined)	-7%	i	2.8µM*	-24%
Cc1cccc(CC(C)NC(=O)c2cc(COc3ccc(C)c(C)c3)on2)n1 (centres undefined)	10µM*	-38%	3%	4%
Clc1ccc(-c2nc(NCCCN3CCOCC3)c3ccccc3n2)cc1	?	i	?	18%
Cc1cc(S(=O)(=O)N2CCN(c3ccccc3O)CC2)c(C)s1	?	i	2%	20%
CN1C[C@@H]2C(c3ccc(C(F)(F)F)cc3)C3(c4ccc(C#N)cc4)CC2(C3)[C@H]1c1ccccc1 (some centres undefined)	10µM*	i	-27%	-2%
CC(C)(C)c1ccc(C(=O)NCC(c2cccs2)S(=O)(=O)c2ccc(F)cc2)cc1 (centres undefined)	4.5µM*	-9%	-2%	/
O=C(N/N=C/c1cccc(Oc2ccccc2)c1)c1cccc(O)c1	?	-25%	?	14%
CN(C)c1ccc(CN(Cc2ccco2)C(=O)c2ccco2)cc1	11µM*	-8%	-3%	-5%
Cc1ccccc1-c1nc(CS(=O)(=O)CC(=O)NCc2cccc(Cl)c2)c(C)o1	?	-8%	2%	-4%
CC(O)CNc1nc2sc3c(c2c(=O)n1CCc1ccccc1)CCCCC3 (centres undefined)	4.5µM*	-47%	?	20%
CC1CCN(c2ccc(C(=O)Nc3ccc4c(c3)OCO4)cc2[N+](=O)[O-])CC1	6.3µM*	-36%	-25%	1%
CN(C)c1ccc(CNC(=O)CN2C(=O)CCn3nc(-c4cn(C)c5ccccc45)cc32)cc1	-29%	i	-2%	/
CC(C)Cc1ccc(C(C)C(N)=Nc2ccc(O)cc2)cc1 (centres undefined)	13µM*	-6%	?	13%
OCCN1CCN(c2ncnc3c2c(-c2ccccc2)cn3-c2ccc(F)cc2)CC1	-11%[0.307 µM]	7%	0%[0.307 µM]	7%
CC(C)COc1ccc(CSCCNC(=S)Nc2ccccc2)cc1	3.2µM*	-57%	4.5µM*	2%
CCOc1ccc(OCC(O)CN2CCc3ccccc3C2)cc1 (centres undefined)	?	i	4%	-8%
SMILES	GLP-1R inv ag	PTHR1 ag	GLP1R cytotox	GLP-1R agonist
Cc1ccc(CSC2=NC(C)(C)Nc3ccccc32)c(C)c1	10µM*	i	0%	/
CCOc1ccc(C(=O)NC(=S)Nc2ccccc2N2CCCCC2)cc1[N+](=O)[O-]	?	i	?	1%
Cc1nc(-c2cccc(NC(=O)Nc3ccc([N+](=O)[O-])cc3)c2)no1	3.5µM*	-44%	?	-8%
CC1CCCC(NC(=O)c2cccc(S(=O)(=O)N3CCN(c4ccccc4)CC3)c2)C1C (centres undefined)	-22%	-39%	-11%	-3%
COc1ccc(CCc2ccnc3ccccc23)cc1	?	-20%	-1%	38%
COC(=O)N/N=C/c1cn(Cc2ccc(F)cc2)c2ccccc12	7.9µM*	i	-5%	13%
Cc1ccc(S(=O)(=O)N(C)c2ccc(OCC(=O)NCC3(N(C)C)CCCCC3)cc2)cc1	11µM*	i	0%	0%
CCOC(=O)c1cc(-c2ccccc2)sc1NC(=O)C(C)N1C(=O)NC(C)(c2ccc(Cl)cc2)C1=O (centres undefined)	5.6µM*	-11%[57.5 µM]	6%	-5%
Cc1ccc(-n2nnnc2SCC(=O)NC2CCCc3ccccc32)cc1 (centres undefined)	10µM*	-10%	-7%	-1%
COc1cc(C2C(C#N)=C(N)N(Nc3ccccc3)C3=C2C(=O)CC(C)(C)C3)ccc1OCc1cccc(F)c1 (centres undefined)	5.6µM*	i	-7%	-13%
COc1cc(C)ccc1OCCSc1nc2ccc(NC(C)=O)cc2s1	-15%	i	-5%	/
COc1ccc(NC(=S)NC(NC(=O)c2cccc(C)c2)C(Cl)(Cl)Cl)c([N+](=O)[O-])c1 (centres undefined)	8.9µM*	-15%[57.5 µM]	?	-8%
Fc1cccc(-c2cc3nc(-c4ccccc4)cc(N4CCC5(CC4)OCCO5)n3n2)c1	?	-11%	12%	-10%
CSCCC(c1nc2ccccc2[nH]1)n1c(=O)c(-c2cccnc2)nc2ccccc21 (centres undefined)	-15%	-32%	33%	/
Cc1ccc(N(C)S(=O)(=O)c2cccc(C(=O)N(C)Cc3cnn(-c4ccccc4)c3)c2)cc1	?	-39%	-23%	16%
CC(C)(C)C1(O)CC(C(F)(F)F)=NN1C(=O)Cc1ccc([N+](=O)[O-])cc1 (centres undefined)	10µM*	-1%	20%	18%
O=C(CCCOc1ccc(Cl)cc1Cl)N/N=C/c1ccccc1O	4.5µM*	i	?	-4%
COc1ccc(Cl)cc1NC(=O)CN(C)C(=O)c1cc2c(s1)CCCC2	5µM*	-28%	?	3%
COc1ccc(S(=O)(=O)Nc2cc3c4c(oc3c3ccccc23)CCCC4=O)cc1	5µM*	0%	?	4%
Fc1ccc(C2c3[nH]c4ccccc4c3CCN2Cc2cccn2-c2ncccn2)cc1 (centres undefined)	11µM*	-17%	-22%	3%
O=C(Cn1cc(/C=C\[N+](=O)[O-])c2ccccc21)Nc1ccccc1	7.1µM*	-28%	?	-4%
O=C1/C(=C\c2ccc(Cl)c(Cl)c2)CN(C(=O)CCN2CCOCC2)C/C1=C/c1ccc(Cl)c(Cl)c1	?	-42%	2.8µM*	-14%
